Results as given in the supplement of paper PMC9925115.
± gives the uncertainty stated by the source.

What follows are compounds tested on FLX1 (assay: cell viability z-score within plate (CellTiter-Glo), mean of 3 biological replicates; higher = higher viability relative to plate (less growth inhibition)). Conditions: 2 µM; time (hr): 120.
Description: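 FLX1 fibrolamellar carcinoma cells (DNAJB1-PRKACA fusion), 600 cells/well in 384-well plates, treated with a Selleck kinase inhibitor library (L1200) at 2 uM for 5 days (120 hr); viability by CellTiter-Glo. A z-score was computed within each plate and averaged over three biological replicates.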

SMILES | cell viability z-score within plate
CC(C)(C)c1cc(C=C(C#N)C#N)cc(C(C)(C)C)c1O [Tyrphostin 9] | 0.448 ± 0.24
CC(C)(C)c1cc(C=C(C#N)C#N)cc(Br)c1O | -0.784 ± 0.7
Cc1ccccc1-n1c(Cn2ncc3c(N)ncnc32)nc2cccc(C)c2c1=O | 0.16 ± 0.68
CCN1CCN(C(=O)Cc2ccc(Nc3ncc(F)c(Nc4ccc(C(=O)Nc5ccccc5Cl)cc4)n3)cc2)CC1 [Aurora A Inhibitor I] | -0.367 ± 0.29
Cn1cc(C2=C(c3cn(C4CCN(Cc5ccccn5)CC4)c4ccccc34)C(=O)NC2=O)c2ccccc21 | -2.47 ± 0.57
O=c1[nH]c2ccc(Cl)cc2c(N[C@@H]2CN3CCC2CC3)c1-c1nc2ccccc2[nH]1 | 0.562 ± 0.43
